Mdm2-MdmX inh: human Mdm2/MdmX binding inhibition; O15151+Q00987; SaOS-2 split-luciferase Mdm2/MdmX complementation, luminescence; inhibition, % at 8 µM; 3% of 330,000 active; AID 485346;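 active = inhibition of at least 50% at 8 µM in the primary screen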
Target sequence (O15151 whole entry, looked up): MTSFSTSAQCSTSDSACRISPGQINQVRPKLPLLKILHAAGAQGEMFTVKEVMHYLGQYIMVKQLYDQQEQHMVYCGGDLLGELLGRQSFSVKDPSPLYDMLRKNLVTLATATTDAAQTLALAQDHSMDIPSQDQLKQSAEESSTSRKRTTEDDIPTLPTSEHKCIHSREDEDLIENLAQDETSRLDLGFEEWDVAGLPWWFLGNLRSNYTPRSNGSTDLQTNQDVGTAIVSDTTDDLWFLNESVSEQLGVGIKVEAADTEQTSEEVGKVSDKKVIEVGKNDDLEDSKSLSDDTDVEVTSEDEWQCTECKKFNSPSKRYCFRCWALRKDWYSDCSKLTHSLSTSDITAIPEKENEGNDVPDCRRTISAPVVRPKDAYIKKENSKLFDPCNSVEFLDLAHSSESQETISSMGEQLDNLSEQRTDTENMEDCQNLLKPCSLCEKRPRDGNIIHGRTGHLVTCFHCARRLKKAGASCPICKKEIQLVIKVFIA
Target sequence (Q00987 whole entry, looked up): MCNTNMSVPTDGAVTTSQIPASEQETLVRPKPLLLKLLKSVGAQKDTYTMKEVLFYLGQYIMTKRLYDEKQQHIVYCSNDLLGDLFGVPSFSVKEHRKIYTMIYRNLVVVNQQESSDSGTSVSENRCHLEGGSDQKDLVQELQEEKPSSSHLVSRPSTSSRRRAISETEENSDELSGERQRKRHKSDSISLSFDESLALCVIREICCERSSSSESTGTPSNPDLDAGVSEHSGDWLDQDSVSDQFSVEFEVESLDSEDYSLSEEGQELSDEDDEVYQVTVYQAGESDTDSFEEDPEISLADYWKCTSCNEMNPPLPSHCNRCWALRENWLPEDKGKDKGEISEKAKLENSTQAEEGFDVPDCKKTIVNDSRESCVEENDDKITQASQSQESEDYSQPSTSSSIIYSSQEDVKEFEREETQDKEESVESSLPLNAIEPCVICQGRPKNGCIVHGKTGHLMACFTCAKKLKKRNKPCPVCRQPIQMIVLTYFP
KLF5 inh: kruppel-like factor 5 inhibition; DLD-1 KLF5 promoter-luciferase reporter, luminescence; inhibition, % at 5 µM; 0.23% of 290,000 active; AID 1700;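 active = inhibition above a per-plate limit of that plate's mean compound inhibition plus 3 SD, cut at about 60% in these data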;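 also: higher means less KLF5 promoter-driven luciferase light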
Jurkat NFkB inh: lowers PMA/ionomycin-induced NF-kB signal in Jurkat cells. PMA/ionomycin-induced NF-kB luciferase reporter, luminescence. 0.53% of 330,000 active. inhibition, % at 4 µM; in the data active = inhibition above about 50%
697 NFkB inh: inhibitors of the PMA/ionomycin-induced NF-kB reporter in 697 B cells | 0.33% of 330,000 active | inhibition, % at 4 µM | 697 B-cell NF-kB luciferase reporter, 16 h; in the data active = inhibition above about 35%
aSyn 5UTR inh: MLPCN primary screen, SNCA 5' untranslated region | 0.82% of 300,000 active | AID 1813 | alpha-synuclein 5'UTR reporter, inhibitor activity | inhibition, % (tested at 7.5 µM); in the data active = inhibition above about 60%;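 also: H4 neuroglioblastoma cells stably carrying SNCA 5'UTR luciferase fusion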
Gli-Sufu block: antagonists of Gli-Sufu signaling | Sufu-KO-LIGHT fibroblasts, Gli luciferase reporter luminescence | inhibition, % at 5 µM | 0.74% of 340,000 active | AID 588413;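 active = inhibition above about 55%, limit read from the data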
Jurkat NFkB conf: inhibitors of the PMA/ionomycin-induced NF-kB reporter in Jurkat cells, retest | shares compounds with Jurkat NFkB inh | Jurkat NF-kB luciferase, 16 h | inhibition, % at 4 µM | 27% of 2,700 active | AID 435020;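 active = inhibition reaching about 45% at 4 µM in either replicate, limit read from the data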
697 NFkB conf: inhibitors of the PMA/ionomycin-induced NF-kB reporter in 697 B cells, retest; shares compounds with 697 NFkB inh; 697 B-cell NF-kB luciferase, 16 h; inhibition, % at 4 µM; 35% of 2,000 active; in the data active = inhibition mostly above about 28%, no sharp cut-off; inactive = mostly below about 22%
A number is an active result; - = inactive; . = not tested or not shown. An excerpt weighted towards active compounds, which were near 4.1% of everything screened.

SMILES | Mdm2-MdmX inh | KLF5 inh | Jurkat NFkB inh | 697 NFkB inh | aSyn 5UTR inh | Gli-Sufu block | Jurkat NFkB conf | 697 NFkB conf
C[n+]1ccc(/C=C/c2c[nH]c3ccc(F)cc23)cc1 | - | - | - | - | - | - | . | .
N/C(=N\OC(=O)c1ccccc1Cl)c1ccccc1 | - | - | - | - | - | - | - | .
Cc1ccn2cc(CCNC(=O)COc3ccccc3)nc2c1 | - | - | - | - | - | - | . | -
CSc1ccc(/C=N/Nc2ccc(Cl)c(C(=O)O)c2)cc1 | - | - | - | - | - | - | . | -
Cc1ccc(/C=C2/CCc3c([nH]c4ccccc34)C2=O)cc1 | - | - | - | - | - | - | - | -
CCOC(=O)CSc1nc2cc3c(cc2cc1C#N)OCCO3 | - | - | - | - | - | - | - | -
NC(=O)c1c(NC(=O)c2ccc(F)cc2)sc2c1CCC2 | - | - | - | - | - | - | . | .
O=C(Cc1cccc2ccccc12)Nc1ccc(-c2cc3ccccc3oc2=O)cc1 | - | - | - | 71.9 | 65.1 | - | . | 50.3
CCOC(=O)c1cn[nH]c1NC(=S)Nc1ccc(Cl)cc1 | - | - | - | - | - | - | - | -
O=C(Cc1n[nH]c(=O)c2ccccc12)OCC(=O)c1ccc(OC(F)F)cc1OC(F)F | - | . | - | - | - | - | . | .
Cc1ccc(/C=C/c2nnc(-c3ccccc3)o2)cc1 | - | - | - | - | - | - | . | .
Oc1ccccc1-c1cc(-c2ccccc2)no1 | - | - | - | - | - | - | - | .
Oc1ccccc1-c1cc(-c2ccccc2Cl)[nH]n1 | - | - | - | - | - | - | - | .
O=C(Nc1nc(-c2nc3ccccc3s2)cs1)C1CC1 | - | - | - | - | - | - | - | .
COc1cc2sc3ccc(C#CC4(O)CCCCC4)cc3c(=O)c2cc1OC | - | . | - | - | - | - | - | -
COc1cc2ccccc2cc1C(=O)Nc1ccc(C)cn1 | - | - | - | - | - | - | - | .
O=C(O)c1cccc(Nc2nc(-c3ccc([N+](=O)[O-])cc3)nc3ccccc23)c1 | - | - | - | - | - | - | . | .
CN1CCN(c2ccc(NC(=O)CSc3ccccc3)cc2F)CC1 | - | - | - | - | - | - | - | .
Clc1ccc(-c2cc(-c3ccccc3)on2)cc1 | - | . | - | - | . | - | - | .
COc1cccc(OCc2ccc(Cl)cc2)c1C#N | - | - | - | - | - | - | - | -
CCOc1ccc2nc(NC(=O)c3ccoc3C)sc2c1 | - | - | - | - | - | - | - | -
COc1ccc2c(c1)CCc1c(C(=O)NC3CCCCC3)noc1-2 | - | - | - | - | - | - | - | .
Cc1ccc(Nc2nc(N)nc(-c3oc4ccccc4c3C)n2)cc1 | - | - | - | - | 91 | - | . | -
COc1ccc(Cn2c(C3CC3)nc3ccc(NC(=O)C4CC4)cc3c2=O)cc1 | - | - | - | - | - | - | - | -
CC(=O)c1nn(-c2cccc(Br)c2)cc1C(=O)c1ccc(C)cc1 | - | - | - | - | - | - | . | .
SMILES | Mdm2-MdmX inh | KLF5 inh | Jurkat NFkB inh | 697 NFkB inh | aSyn 5UTR inh | Gli-Sufu block | Jurkat NFkB conf | 697 NFkB conf
Cc1cc(NNC(=O)Nc2cccc(Cl)c2)nc2c1c(C)nn2C | - | - | 53 | 58 | - | . | 56 | 56
O=C(CSc1n[nH]c(-c2ccc(Br)cc2)n1)N1CCOCC1 | - | . | - | - | . | - | . | .
CCOC(=O)c1c2c(n(Cc3ccccc3)c1C)C(=O)C(=O)c1ccccc1-2 | . | . | . | . | . | - | . | .
COc1ccc(O)c(/C=N/NC(=O)c2ccc(N3CCCC3=O)cc2)c1 | - | - | - | - | - | - | . | -
O=C(Nc1nc2ccccc2[nH]1)c1ccccc1 | - | - | - | - | - | - | - | -
COc1cc(C(=O)N=c2sc3ccccc3n2C)cc(OC)c1OC | - | - | - | - | - | - | . | .
O=S1(=O)C=C(Sc2nc3ccccc3s2)c2ccccc21 | - | - | 97 | - | - | - | 92 | -
c1ccc(-c2cnc(-c3ccccc3)nc2)cc1 | - | - | - | - | - | - | . | -
COc1ccc(NC(=O)c2noc3c2CCCCC3)cc1 | - | - | - | - | - | - | . | .
CCOC(=O)c1[nH]c(COC(=O)c2ccccc2NC(=O)c2ccco2)c(C(=O)OCC)c1C | - | - | - | - | - | - | . | .
O=c1c2ccccc2oc2cc(C#Cc3ccccn3)ccc12 | - | . | - | - | - | - | - | -
O=C(NC1CC1)c1sc2ccccc2c1Cl | - | - | - | - | - | - | . | .
COc1ccc(N/C=C2\CCc3ccccc3C2=O)cc1 | - | - | - | - | 94 | - | - | -
COc1ccc2nc(NC(=O)c3ccccc3F)sc2c1 | - | - | - | - | - | - | - | -
Cc1cccc(-c2cc3c(N=O)c4ccccc4c-3n[nH]2)c1 | - | - | - | - | - | - | - | -
O=C(/C=C/Nc1ccccc1)c1ccccc1 | - | - | - | - | - | - | - | -
COc1ccc(/C=N/NC(=O)c2cnccn2)cc1O | - | - | - | - | - | - | . | .
O=C(NC(Cc1ccccc1)C(=O)O)/C(=C/c1ccc([N+](=O)[O-])cc1)NC(=O)c1ccco1 (stereo not given) | - | - | - | - | - | - | . | .
CCOC(=O)CNc1ncc(C(F)(F)F)cc1Cl | - | - | - | - | - | - | . | .
O=C(Nc1ccc(S(=O)(=O)Nc2ccc(F)cc2)cc1)c1ccc(CN2CCOCC2)cc1 | - | - | 63 | 47 | - | - | 63 | -
Cc1ccc(NC(=O)c2cnn(-c3ccccc3)c2C)cc1C | - | - | - | - | - | - | - | -
CCOC(=O)c1c(-c2ccccc2)csc1NC(=O)CCN1C(=O)c2ccccc2C1=O | - | - | - | - | - | - | . | .
COC(=O)CN(C(=O)CSc1nnc(-c2cccc(OC)c2)o1)c1ccc(OC)cc1 | - | - | - | - | - | - | . | .
COc1ccc(CCNC(=O)C(=O)N/N=C/c2cccs2)cc1OC | - | - | - | - | - | - | . | .
O=[N+]([O-])c1ccc(C2=Nn3cnnc3SC2)cc1 | - | - | - | - | - | - | . | .
c1cnc2ccc(-c3ccc4ncccc4c3)cc2c1 | - | - | - | - | - | - | - | -
COc1ccc2oc(=O)cc(-c3cc4cccc(OC)c4o3)c2c1 | - | - | - | - | - | - | . | .
Cc1ccc(-n2c(SCC(=O)N3CCCc4ccccc43)nnc2-c2cccnc2)c(C)c1 | - | - | - | - | - | - | . | .
COC(=O)CSC1=C(C#N)C(c2ccc(F)cc2)CC(=O)N1 (stereo not given) | - | - | - | - | - | - | . | .
O=C(O/N=C(\c1ccccc1)c1ccncc1)c1ccccc1Cl | - | - | - | - | - | - | . | .

Assay outcomes: PubChem BioAssay, several laboratories
